Data: PubChem BioAssay AID1159580 (chemical genetic matrix, 2015)
“And” between values parts separate entries of the source, which are not always exact repeats. Identical values can stand only once. The campaign covered roughly 5,500 compounds. About 2,000 (36%) were called active. Roughly 18% stayed inconclusive and do not appear here. Cut-off read from the data, not from the text of the source: active = normalized growth mostly below about 0.91 (no sharp cut-off); inconclusive = no clear call, values can overlap the other calls; inactive = mostly above about 0.92. The list shows a part of the results.

Test: chemical genetic growth profiling, strain panel (AID 1159580);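 note: tested at 20 µM; growth read once vehicle control cultures reached saturation at 30 °C; 1 = growth at the plate median or of vehicle wells; lower values mean less growth of the strain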
Settings: growth OD

Measured: normalized growth

CC(C)NCC(O)c1cc(O)cc(O)c1 (centres undefined)
inactive: S. cerevisiae deletion strains, locus YJR043C, strain POL32, hits give low values 1.02 | S. cerevisiae deletion strains, locus YJR066W, strain TOR1, hits give low values 0.916 | S. cerevisiae deletion strains, locus YKL009W, strain mrt4, hits give low values 0.967 | S. cerevisiae deletion strains, locus YKL068W, hits give low values 0.989 | S. cerevisiae deletion strains, locus YKL085W, strain MDH1 (second series), hits give low values 0.979 | S. cerevisiae deletion strains, locus YKL085W, strain MDH1, hits give low values 0.979 | S. cerevisiae deletion strains, locus YKL160W, strain elf1, hits give low values 0.983 | S. cerevisiae deletion strains, locus YKL190W, strain CNB1, hits give low values 0.989 | S. cerevisiae deletion strains, locus YKR001C, strain vps1, hits give low values 1.02 | S. cerevisiae deletion strains, locus YKR026C, strain gcn3, hits give low values 1 | S. cerevisiae deletion strains, locus YKR091W, strain srl3, hits give low values 0.986 | S. cerevisiae deletion strains, locus YLL001W, strain dnm1, hits give low values 0.951 | S. cerevisiae deletion strains, locus YLL026W, hits give low values 0.999 | S. cerevisiae deletion strains, locus YLL041C, strain sdh2, hits give low values 0.99 | S. cerevisiae deletion strains, locus YLR027C, strain aat2, hits give low values 0.998 | S. cerevisiae deletion strains, locus YLR039C, strain RIC1, hits give low values 0.995 | S. cerevisiae deletion strains, locus YLR058C, strain SHM2, hits give low values 0.994 | S. cerevisiae deletion strains, locus YLR102C, strain apc9, hits give low values 0.994 | S. cerevisiae deletion strains, locus YLR113W, strain HOG1, hits give low values 0.972 | S. cerevisiae deletion strains, locus YLR221C, strain rsa3, hits give low values 0.983 | S. cerevisiae deletion strains, locus YLR258W, strain gsy2, hits give low values 0.993 | S. cerevisiae deletion strains, locus YLR262C, strain YPT6 (second series), hits give low values 0.972 | S. cerevisiae deletion strains, locus YLR262C, strain YPT6, hits give low values 0.98 | S. cerevisiae deletion strains, locus YLR268W, strain sec22, hits give low values 1.01 | S. cerevisiae deletion strains, locus YLR320W, strain mms22, hits give low values 0.984 | S. cerevisiae deletion strains, locus YLR330W, strain CHS5, hits give low values 0.998 | S. cerevisiae deletion strains, locus YLR342W, strain FKS1 (second series), hits give low values 1.01 | S. cerevisiae deletion strains, locus YLR342W, strain FKS1, hits give low values 0.987 | S. cerevisiae deletion strains, locus YLR357W, strain rsc2, hits give low values 0.974 | S. cerevisiae deletion strains, locus YLR370C, strain arc18, hits give low values 0.975 | S. cerevisiae deletion strains, locus YLR371W, strain rom2, hits give low values 1 | S. cerevisiae deletion strains, locus YLR384C, strain iki3, hits give low values 0.993 | S. cerevisiae deletion strains, locus YLR418C, strain cdc73, hits give low values 0.984 | S. cerevisiae deletion strains, locus YML016C, strain PPZ1, hits give low values 1.01 | S. cerevisiae deletion strains, locus YML032C, strain rad52, hits give low values 1.01 | S. cerevisiae deletion strains, locus YML120C, strain ndi1, hits give low values 0.965 | S. cerevisiae deletion strains, locus YML124C, strain tub3, hits give low values 1 | S. cerevisiae deletion strains, locus YMR058W, strain fet3, hits give low values 0.996 | S. cerevisiae deletion strains, locus YMR078C, strain ctf18, hits give low values 0.988 | S. cerevisiae deletion strains, locus YMR125W, strain sto1, hits give low values 0.971 | S. cerevisiae deletion strains, locus YMR129W, hits give low values 0.992 | S. cerevisiae deletion strains, locus YMR205C, strain PFK2, hits give low values 0.955 | S. cerevisiae deletion strains, locus YMR223W, strain ubp8, hits give low values 0.975 | S. cerevisiae deletion strains, locus YMR231W, strain pep5, hits give low values 0.998 | S. cerevisiae deletion strains, locus YMR307W, strain GAS1, hits give low values 1.04 | S. cerevisiae deletion strains, locus YNL067W, strain RPL9B, hits give low values 0.995 | S. cerevisiae deletion strains, locus YNL071W, strain lat1, hits give low values 0.98 | S. cerevisiae deletion strains, locus YNL128W, strain TEP1, hits give low values 0.967 and 0.965 | S. cerevisiae deletion strains, locus YNL153C, strain GIM3, hits give low values 1.01 | S. cerevisiae deletion strains, locus YNL175C, strain NOP13, hits give low values 1 | S. cerevisiae deletion strains, locus YNL183C, strain NPR1, hits give low values 0.924 | S. cerevisiae deletion strains, locus YNL197C, strain WHI3, hits give low values 1.01 | S. cerevisiae deletion strains, locus YNL209W, strain ssb2, hits give low values 0.988 | S. cerevisiae deletion strains, locus YNL224C, strain SQS1, hits give low values 0.997 | S. cerevisiae deletion strains, locus YNL233W, strain BNI4, hits give low values 0.997 | S. cerevisiae deletion strains, locus YNL248C, strain rpa49, hits give low values 0.985 | S. cerevisiae deletion strains, locus YNL250W, strain rad50, hits give low values 0.979 | S. cerevisiae deletion strains, locus YNL271C, strain bni1, hits give low values 0.98 | S. cerevisiae deletion strains, locus YNL298W, strain CLA4, hits give low values 0.975 | S. cerevisiae deletion strains, locus YNL307C, strain MCK1, hits give low values 0.995 | S. cerevisiae deletion strains, locus YNL322C, strain KRE1 (second series), hits give low values 0.986 | S. cerevisiae deletion strains, locus YNR049C, strain mso1, hits give low values 0.993 | S. cerevisiae deletion strains, locus YNR052C, strain pop2, hits give low values 0.987 | S. cerevisiae deletion strains, locus YOL012C, strain htz1 0.863 | S. cerevisiae deletion strains, locus YOL147C, strain pex11, hits give low values 0.992 | S. cerevisiae deletion strains, locus YOR001W, strain rrp6, hits give low values 0.994 | S. cerevisiae deletion strains, locus YOR061W, strain CKA2, hits give low values 1 | S. cerevisiae deletion strains, locus YOR069W, strain VPS5, hits give low values 0.996 | S. cerevisiae deletion strains, locus YOR070C, strain gyp1, hits give low values 0.993 | S. cerevisiae deletion strains, locus YOR080W, strain dia2, hits give low values 1 | S. cerevisiae deletion strains, locus YOR083W, strain WHI5 (second series), hits give low values 1 | S. cerevisiae deletion strains, locus YOR083W, strain WHI5, hits give low values 0.96 | S. cerevisiae deletion strains, locus YOR106W, strain vam3, hits give low values 0.976 | S. cerevisiae deletion strains, locus YOR136W, strain idh2, hits give low values 0.997 | S. cerevisiae deletion strains, locus YOR144C, strain elg1, hits give low values 1.01 | S. cerevisiae deletion strains, locus YOR184W, strain ser1, hits give low values 0.991 | S. cerevisiae deletion strains, locus YOR231W, strain MKK1, hits give low values 0.97 | S. cerevisiae deletion strains, locus YOR265W, strain rbl2, hits give low values 0.994 | S. cerevisiae deletion strains, locus YOR270C, strain vph1, hits give low values 0.98 | S. cerevisiae deletion strains, locus YOR290C, strain snf2, hits give low values 0.929 | S. cerevisiae deletion strains, locus YOR316C, strain cot1, hits give low values 0.993 | S. cerevisiae deletion strains, locus YPL051W, strain arl3, hits give low values 0.989 | S. cerevisiae deletion strains, locus YPL055C, strain LGE1, hits give low values 1.02 | S. cerevisiae deletion strains, locus YPL078C, strain atp4, hits give low values 0.967 | S. cerevisiae deletion strains, locus YPL106C, strain sse1, hits give low values 0.978 | S. cerevisiae deletion strains, locus YPL240C, strain hsp82, hits give low values 0.984 | S. cerevisiae deletion strains, locus YPL241C, strain CIN2, hits give low values 0.996 | S. cerevisiae deletion strains, locus YPL256C, strain CLN2, hits give low values 0.953 | S. cerevisiae deletion strains, locus YPR119W, strain clb2, hits give low values 0.984 | S. cerevisiae deletion strains, locus YPR141C, strain kar3, hits give low values 0.976 | S. cerevisiae deletion strains, locus YPR163C, strain tif3, hits give low values 0.991 | S. cerevisiae deletion strains, locus YPR167C, strain met16, hits give low values 0.991 | S. cerevisiae deletion strains, strain wtn01, hits give low values 0.998 | S. cerevisiae strains, strain wild type, hits give low values 1.01
